33 compounds from PubChem BioAssay AID1345085 (National Center for Advancing Translational Sciences (NCATS), 2018) can be followed below.

Results filed as inconclusive are left out. Values without a mark were called inactive. Active and inactive are the calls of the source. Calls come from the whole dose curve; as a rule, active = well fitted cell-killing curve with a large enough effect; inconclusive = small, poorly fitted or top-dose-only effect, or effect the other way; inactive = no such curve, though single readings can be large or run the other way.
% is set by controls: 0 for no effect and ±100 for the full control effect; potency is the fitted concentration of half-maximal effect.

In the assay the test system is HeLa. Nature of the assay: Confirmatory qHTS for gynecologic anti-cancer compounds from libraries of approved drugs and bioactive compounds. Note: nearly all actives have a fitted effect of over 55% in size. The conditions noted are these: gynecologic cancer cell panel viability, ATPlite luminescence, 48 h; series mostly up to 57.6 µM. In short, it runs like this: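 Cells (1,000/well) were plated, left 16 h at 37 C/5% CO2, then given compound at 11 concentrations (1:3) from 57.5 uM to 0.977 nM for 48 h. ATPlite luminescence after 15 min at room temperature gave IC50 values.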
In general terms: In qHTS, concentration-response curves come from the screen itself.
Turning to `O=C(O)C1(Cc2cccc(Nc3nccs3)n2)CCC(Oc2cccc(Cl)c2F)CC1` (stereo not drawn), the Potency was 1.22 µM (active).

For `Cc1ccc(C(=O)Nc2ccc(Oc3cc4cnn(C)c4cc3-c3cn[nH]c3)c(F)c2)c(=O)n1-c1ccc(F)cc1`, the Potency was 8.63 µM (active). For `CN(C)CCC(CSc1ccccc1)Nc1ccc(S(=O)(=O)NC(=O)c2ccc(N3CCN(Cc4ccccc4-c4ccc(Cl)cc4)CC3)cc2)cc1[N+](=O)[O-]` (stereo not drawn), the Potency is 19.3 µM (active). On the same count and under the same terms, for `CN1CCN(Cc2ccc(NC(=O)Nc3ccc(Oc4cc(NC(=O)C5CC5)ncn4)cc3)cc2C(F)(F)F)CC1` the value was 0.306 µM (active); for `Cn1cnc2c(F)c(Nc3ccc(Br)cc3F)c(C(=O)NOCCO)cc21`, “inactive”; for `C[C@@H](Oc1cc(-c2cnn(C3CCNCC3)c2)cnc1N)c1c(Cl)ccc(F)c1Cl`, 4.32 µM (active). `CN1C(=O)C(Cc2c[nH]c3ccccc23)NC1=S` (stereo not drawn): the Potency entry is “inactive”. On to `O=C(CCCCCCNC(=O)c1cnc(N(c2ccccc2)c2ccccc2)nc1)NO`, for which the Potency is 7.69 µM (active).

For the compound `CN1CCCC(n2nc(Cc3ccc(Cl)cc3)c3ccccc3c2=O)CC1` (stereo not drawn), the Potency entry is “inactive”. For `C[C@@]1(C(=O)Nc2ccc(F)nc2)CCCN1c1nc(Nc2cc(C3CC3)[nH]n2)c2cccn2n1`, the Potency was 0.968 µM (active). In the case of `CC(C)Nc1cc(-c2c[nH]c(C(=O)N[C@H](CO)c3cccc(Cl)c3)c2)c(Cl)cn1`, the Potency was 21.7 µM (active). Consider `Cc1cc(SCc2sc(-c3ccc(C(F)(F)F)cc3)nc2C)ccc1OCC(=O)O`, for which the Potency result was “inactive”. With `Cc1cnc(Nc2cccc(CN3CCOCC3)c2)nc1Nc1cccc(S(=O)(=O)NC(C)(C)C)c1`, the Potency is 1.72 µM (active). In the case of `C[C@]12CCC(=O)C=C1[C@@H]1C[C@@H]1[C@H]1[C@@H]3[C@@H]4C[C@@H]4[C@@]4(CCC(=O)O4)[C@@]3(C)CC[C@@H]12`, the Potency was 4.85 µM (active).

For `Cc1ccc(C(N)=O)cc1Nc1nccc(-c2cn(C(C)C)c3cnccc23)n1`, the Potency is 7.69 µM (active). The same measure, in the same setting: for `C=CC(=O)Nc1cc2c(Nc3ccc(F)c(Cl)c3)ncnc2cc1OCCCN1CCOCC1` the value was 27.3 µM (active); for `CCN1CCN(Cc2ccc(Nc3ncc(F)c(-c4cc(F)c5nc(C)n(C(C)C)c5c4)n3)nc2)CC1`, 17.2 µM (active). For the compound `Cc1cnc(CNC(=O)c2c(=O)c3ccc(N4CCCN(C)CC4)nc3n3c2sc2ccccc23)cn1`, the activity change, negative = viability loss was -3.33% [at 10.7 µM]. As for `CCS(=O)(=O)c1cccc(-c2cc(C(=O)NC3CCN(C)CC3)c(C)c3[nH]c4ncc(C)cc4c23)c1`, the Potency was 0.476 µM (active). Consider `CCC1=CC2CN(C1)Cc1c([nH]c3ccccc13)[C@@](C(=O)OC)(c1cc3c(cc1OC)N(C)[C@H]1[C@@](O)(C(=O)OC)[C@H](OC(C)=O)[C@]4(CC)C=CCN5CC[C@]31[C@@H]54)C2` (stereo partly drawn), for which the Potency is 0.0943 µM (active). On to `O=C(c1ccc(/C=C/c2n[nH]c3ccccc23)cc1)N1CCNCC1`, for which the Potency is 3.43 µM (active).

Regarding `COc1ccc(-c2nc3ccc(C4=NNC(=O)CC4C)cc3[nH]2)cc1` (stereo not drawn), the Potency was 19.3 µM (active). Take `CC1=C(CO)C(=O)O[C@@H]([C@@H](C)[C@H]2CC[C@H]3[C@@H]4C[C@H]5O[C@]56[C@@H](O)C=CC(=O)[C@]6(C)[C@H]4CC[C@]23C)C1`: the Potency was 2.11 µM (active). On to `COc1cc(-c2nn(C3CCC(N4CCN(C(C)=O)CC4)CC3)c3ncnc(N)c23)ccc1NC(=O)c1cc2ccccc2n1C` (stereo not drawn), for which the Potency was 30.6 µM (active). Turning to `CCCCN(CCCC)C(=O)CN1C[C@H](c2ccc3c(c2)OCO3)[C@@H](C(=O)O)[C@@H]1c1ccc(OC)cc1`, the Potency entry was “inactive”. For the compound `CCn1cc(-c2ccnc3[nH]c(-c4cccc(CN(C)C)c4)cc23)c(-c2ccc(NC(=O)N(C)C)cc2)n1`, the Potency is 2.98 µM (active). Same read-out and setting: the value for `Cc1cnc(Nc2ccc(OCCN3CCCC3)cc2)nc1Nc1cccc(S(=O)(=O)NC(C)(C)C)c1` was 3.85 µM (active); that for `COc1cc2c(cc1-c1c(C)noc1C)ncc1[nH]c(=O)n(C(C)c3ccccn3)c12` (stereo not drawn) was 0.544 µM (active); that for `CNc1nc(Nc2ccc(C(=O)N3CCOCC3)cc2OC)ncc1Cl` was 6.85 µM (active). In the case of `Cc1cc(CN2CCN(c3c(Br)cnc4nc(-c5ccc(N6CCN(C)CC6)cc5)[nH]c34)CC2)no1`, the Potency is 3.06 µM (active). For `Nc1nc(=S)c2[nH]cnc2[nH]1`, the Potency was 2.43 µM (active).

On to `CN(C[C@@H]1COCCO1)S(=O)(=O)Nc1ccc2ccc3ncc(-c4cnn(C)c4)cc3c(=O)c2c1`, for which the Potency is 5.44 µM (active).

As for `COc1cc(C(=O)N2CCC(N3CCN(C)CC3)CC2)ccc1Nc1ncc2c(n1)N(C)c1ccccc1C(=O)N2C`, the Potency is 17.2 µM (active).
